Assay results reported in PubChem BioAssay (NCI).
Where “and” joins values, the source holds several entries; their conditions need not be identical. Equal values may be shown once. The panel holds about 83,000 compounds, 20% with a hit somewhere; the sample as a whole holds those more often.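 Negative percent growth values reflect cell death: -40 means 40% of the cells present at the start died, and -100 means all died.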 Calls of active or inactive are those of the source. Rule for the calls: active = growth percent below 10; inactive = the rest.

These molecules were tested on OVCAR-8 ovarian (assay: NCI-60 one-dose screen, 48 h (100 = growth as untreated, 0 = no growth, -100 = all killed)). Conditions: 10 µM unless noted.
For `Cc1ccc(NC(=O)c2ccc(CN3CCN(C)CC3)cc2)cc1Nc1nccc(-c2cccnc2)n1`, the growth was 91.6% (inactive) and 67.7% (inactive). For `Fc1ccc(NC(c2ccc(F)cc2)C2CCN(CCCCc3ccccc3)CC2)cc1` (stereo not drawn), the growth was -21.9% (active). For `COc1ccc2c(O)c(/C=C3\N=Nc4nc(C)ccc43)oc2c1CC1CCNCC1`, the growth was 68.4% (inactive). With `COc1ccc(C(=O)N/N=C/c2ccc(O)cc2O)cc1Nc1ccnc(C(F)(F)F)c1` the growth was 23.1% (inactive). For `COc1ccc(-c2cc(-c3cc(OC)c(OC)c(OC)c3)c(C#N)c(=O)n2CCCCC(=O)O)cc1`, the growth was 92.4% (inactive). With `COc1cc(-c2[nH]ncc2Nc2ccc(Cl)cc2)cc(OC)c1OC` the growth was 67.5% (inactive). For `Nc1ccc(S(=O)(=O)c2ccc(N)cc2)cc1`, the growth was 97.2% (inactive) and 93.1% (inactive). `C/C(=C(\c1ccc(OCCN2CCOCC2)cc1)c1ccc(OC(=O)C2CCCCC2)cc1)c1ccc(Cl)cc1` was tested, and the growth was 101% (inactive). With `CCN(CC)CCOc1ccc(/C(=C(\Cl)c2ccccc2)c2ccccc2)cc1` the growth was 67.2% (inactive) and 104% (inactive). For `CSc1nnc(-c2cc3c([nH]c4ccccc43)c(-c3cccc(O)c3)n2)n1-c1ccc(C)cc1`, the growth was 34.8% (inactive). With `COc1ccc(/C(C)=C(\c2ccc(OCCN3CCCCCC3)cc2)c2ccc(OC(=O)C3CCCCC3)cc2)cc1` the growth was -47.3% (active). `N=C1/C(=C2\NC3C=CC=CC3S2)C(c2ccc(Cl)cc2)C2C(=O)N(c3ccccc3)C(=S)N12` (stereo not drawn) was tested, and the growth was 99.1% (inactive). For `Nc1nc(Nc2cccnc2)sc1C(=O)c1ccccc1F`, the growth was 31.8% (inactive). `COCCOc1cc2ncnc(N3CCN(S(=O)(=O)c4ccccc4Cl)CC3)c2cc1OCCOC` was tested, and the growth was 93.9% (inactive). In the case of `O=C1/C(=C/c2ccc(F)c(F)c2)CN(C(=O)C(Cl)Cl)C/C1=C\c1ccc(F)c(F)c1`, the growth is reported as -95.4% (active). With `O=C([C@H]1C[C@H]1c1ccc(S(F)(F)(F)(F)F)cc1)N1CCN(c2cc(Cl)ccc2C(F)(F)F)CC1` the growth was 92.2% (inactive). In the case of `O=C(NNc1ccccc1)c1ncc[nH]1`, the growth is reported as 80.9% (inactive). In the case of `COc1cccc(C2C(C#N)=C(N)Oc3cc(OCCCCCC[P+](c4ccccc4)(c4ccccc4)c4ccccc4)ccc32)c1` (stereo not drawn), the growth is reported as 1.01% (active). `CCOC(=O)N(O)c1ccc(/C=C/c2ccccc2)cc1` was tested, and the growth was 76.7% (inactive) and 37.1% (inactive). In the case of `CN(C)CCN1C(=O)c2c(c3c4ccccc4n4c3c3c2c2ccccc2n3C2CC(O)C(O)C4(C)O2)C1=O` (stereo not drawn), the growth is reported as 25.3% (inactive). With `O=C(CCCOc1ccc(Br)cc1)Nc1ncc(Cc2ccc(F)cc2)s1` the growth was 91.5% (inactive). In the case of `COc1cc(NC2CCCCC2O)c2nc(-c3ccc(Cl)cc3)ccc2c1` (stereo not drawn), the growth is reported as 85.5% (inactive) and 90.1% (inactive). For `O=C(O)C1C2CCC1C(O)C2` (stereo not drawn), the growth was 100% (inactive) and 98.1% (inactive). `C=C1CC[C@@H]2[C@](C)(COC(C)=O)[C@H](OC(C)=O)CC[C@@]2(C)[C@@H]1CC(Nc1ccc(S(=O)(=O)Nc2nccs2)cc1)C1=CCOC1=O` (stereo partly drawn) was tested, and the growth was 4.39% (active). With `Nc1nc(Nc2ccc(F)cc2)nn1C(=O)c1cc(Cl)ccc1Cl` the growth was 68.4% (inactive).

The molecules below were run on OVCAR-5 ovarian in the same assay as above. Conditions: 10 µM unless noted.
For `CN(C)C(=O)c1cc2cnc(Nc3ccc(-c4csc5c(=S)cc(N6CCOCC6)oc45)cc3)nc2n1C1CCCC1`, the growth was 17% (inactive). With `CN1CCN(c2ccc(/C=C/C(=O)c3ccc(O)cc3)cc2)CC1` the growth was 98.1% (inactive). In the case of `CCCCC(NC(=O)CN1C(=O)/C(=C/C(C)=C/c2ccccc2)SC1=S)C(=O)O` (stereo not drawn), the growth is reported as 101% (inactive). `CC1(Cc2ccccc2)CC2=C(C(=O)O1)C(c1ccccc1)NC(=O)N2` (stereo not drawn) was tested, and the growth was 81.2% (inactive). In the case of `COc1ccc(-c2nc(Cl)c3c(C)nn(-c4ccc(F)cc4)c3n2)cc1`, the growth is reported as 110% (inactive). With `CCCCn1c(C(=O)c2c[nH]c3ccccc23)n[nH]c1=S` the growth was 133% (inactive). For `COc1ccc(/C=C2\COc3ccc(O)c(O)c3C2=O)c(OC)c1OC`, the growth was 36.2% (inactive). With `C=C(CN1CC=CCC1)[C@@H]1CC[C@]2(COC(C)=O)CC[C@]3(C)[C@H](CC[C@@H]4[C@@]5(C)CC[C@H](O)C(C)(C)[C@@H]5CC[C@]43C)[C@@H]12` the growth was 132% (inactive). With `O=[N+]([O-])c1ccc(S(=O)Cc2ccccc2)c([N+](=O)[O-])c1` (stereo not drawn) the growth was 82.4% (inactive) and 93.3% (inactive). In the case of `O=C(Cn1cc(CN2CCN(c3ccnc4cc(Cl)ccc34)CC2)nn1)Nc1cccc([N+](=O)[O-])c1`, the growth is reported as 96.4% (inactive). For `Nc1n[nH]c2cccc(C#Cc3cccc(NC(=O)c4ccc(N5CCOCC5)c(C(F)(F)F)c4)c3)c12`, the growth was 8.26% (active). In the case of `COC1=CC(=O)C(OC)=C(O)C1=O`, the growth is reported as 95.2% (inactive). For `CONC1=Nc2cc(NC(N)=NCc3ccccc3)c(N(C)C3CCCCC3)cc2OC1`, the growth was 65.5% (inactive). In the case of `Cc1ccc(NC(=O)c2ccc(CN3CCN(C)CC3)cc2)cc1Nc1nccc(-c2cccnc2)n1`, the growth is reported as 123% (inactive) and 97.5% (inactive). For `Fc1ccc(NC(c2ccc(F)cc2)C2CCN(CCCCc3ccccc3)CC2)cc1` (stereo not drawn), the growth was 59.1% (inactive). In the case of `COc1ccc2c(O)c(/C=C3\N=Nc4nc(C)ccc43)oc2c1CC1CCNCC1`, the growth is reported as 65% (inactive). With `COc1ccc(C(=O)N/N=C/c2ccc(O)cc2O)cc1Nc1ccnc(C(F)(F)F)c1` the growth was 46.3% (inactive). `COc1ccc(-c2cc(-c3cc(OC)c(OC)c(OC)c3)c(C#N)c(=O)n2CCCCC(=O)O)cc1` was tested, and the growth was 105% (inactive). For `COc1cc(-c2[nH]ncc2Nc2ccc(Cl)cc2)cc(OC)c1OC`, the growth was 75.7% (inactive). `Nc1ccc(S(=O)(=O)c2ccc(N)cc2)cc1` was tested, and the growth was 104% (inactive) and 96.4% (inactive). `C/C(=C(\c1ccc(OCCN2CCOCC2)cc1)c1ccc(OC(=O)C2CCCCC2)cc1)c1ccc(Cl)cc1` was tested, and the growth was 95.6% (inactive). `CCN(CC)CCOc1ccc(/C(=C(\Cl)c2ccccc2)c2ccccc2)cc1` was tested, and the growth was 47.5% (inactive) and 72.4% (inactive). With `CSc1nnc(-c2cc3c([nH]c4ccccc43)c(-c3cccc(O)c3)n2)n1-c1ccc(C)cc1` the growth was 72.6% (inactive). `COc1ccc(/C(C)=C(\c2ccc(OCCN3CCCCCC3)cc2)c2ccc(OC(=O)C3CCCCC3)cc2)cc1` was tested, and the growth was -24.7% (active). For `N=C1/C(=C2\NC3C=CC=CC3S2)C(c2ccc(Cl)cc2)C2C(=O)N(c3ccccc3)C(=S)N12` (stereo not drawn), the growth was 106% (inactive). In the case of `Nc1nc(Nc2cccnc2)sc1C(=O)c1ccccc1F`, the growth is reported as 26.2% (inactive). With `COCCOc1cc2ncnc(N3CCN(S(=O)(=O)c4ccccc4Cl)CC3)c2cc1OCCOC` the growth was 102% (inactive). With `O=C1/C(=C/c2ccc(F)c(F)c2)CN(C(=O)C(Cl)Cl)C/C1=C\c1ccc(F)c(F)c1` the growth was -72.6% (active). In the case of `O=C([C@H]1C[C@H]1c1ccc(S(F)(F)(F)(F)F)cc1)N1CCN(c2cc(Cl)ccc2C(F)(F)F)CC1`, the growth is reported as 95.3% (inactive). In the case of `O=C(NNc1ccccc1)c1ncc[nH]1`, the growth is reported as 65.3% (inactive). `COc1cccc(C2C(C#N)=C(N)Oc3cc(OCCCCCC[P+](c4ccccc4)(c4ccccc4)c4ccccc4)ccc32)c1` (stereo not drawn) was tested, and the growth was -2.3% (active). With `CCOC(=O)N(O)c1ccc(/C=C/c2ccccc2)cc1` the growth was 18.9% (inactive) and 3.82% (active). For `CN(C)CCN1C(=O)c2c(c3c4ccccc4n4c3c3c2c2ccccc2n3C2CC(O)C(O)C4(C)O2)C1=O` (stereo not drawn), the growth was 55.6% (inactive). With `O=C(CCCOc1ccc(Br)cc1)Nc1ncc(Cc2ccc(F)cc2)s1` the growth was 79.4% (inactive). In the case of `COc1cc(NC2CCCCC2O)c2nc(-c3ccc(Cl)cc3)ccc2c1` (stereo not drawn), the growth is reported as 107% (inactive) and 94.6% (inactive). In the case of `O=C(O)C1C2CCC1C(O)C2` (stereo not drawn), the growth is reported as 96.5% (inactive) and 96.2% (inactive). `C=C1CC[C@@H]2[C@](C)(COC(C)=O)[C@H](OC(C)=O)CC[C@@]2(C)[C@@H]1CC(Nc1ccc(S(=O)(=O)Nc2nccs2)cc1)C1=CCOC1=O` (stereo partly drawn) was tested, and the growth was 7.82% (active). With `Nc1nc(Nc2ccc(F)cc2)nn1C(=O)c1cc(Cl)ccc1Cl` the growth was 59.5% (inactive).
